About 6,500 targets were measured; listed, in parts, are those with a hit and a random draw of the rest. About 2% of all pairs of compound and target were hits. Unmarked numbers belong to inactive results.
compound: COC(=O)C#Cc1ccccc1 [methyl 3-phenylpropiolate]; experiment: log2 ratio of iodoacetamide-alkyne labeling of the cysteine site, DMSO over compound (competition); higher = stronger covalent engagement of the cysteine by the compound, active = 1 or more; conditions: 500 µM; treatment time 1 h; system: HEK293T cell lysate
Outline: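 The log2 competition ratio per cysteine is defined as mean reporter intensity in control channels over mean reporter intensity in compound channels. Lysate from HEK293T cells (2 mg/mL) received electrophile (500 µM) or vehicle for 1 h at ambient temperature, followed by iodoacetamide alkyne for 1 h. Samples were clicked to sCIP-TMT reagents, pooled, trypsin-digested overnight at 37 °C, streptavidin-enriched, acid-eluted and run on Orbitrap Eclipse LC-MS/MS with FAIMS, with quantification in FragPipe. Three replicates with duplicate channels were used, and any cysteine quantified in only one replicate was excluded.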

UniProt Q06547, sequence (Q06547 whole entry): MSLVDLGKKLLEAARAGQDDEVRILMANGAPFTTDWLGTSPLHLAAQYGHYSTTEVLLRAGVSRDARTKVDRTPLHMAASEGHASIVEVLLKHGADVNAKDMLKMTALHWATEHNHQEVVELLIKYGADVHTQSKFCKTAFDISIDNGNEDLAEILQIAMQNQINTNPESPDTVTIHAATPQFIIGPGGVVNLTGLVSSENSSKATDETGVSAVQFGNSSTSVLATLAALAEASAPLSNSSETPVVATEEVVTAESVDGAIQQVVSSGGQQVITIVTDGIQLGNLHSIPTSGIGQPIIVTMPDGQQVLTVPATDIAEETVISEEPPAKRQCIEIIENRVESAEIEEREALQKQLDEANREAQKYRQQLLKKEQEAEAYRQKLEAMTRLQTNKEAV
UniProt Q13418, sequence (Q13418 whole entry, looked up): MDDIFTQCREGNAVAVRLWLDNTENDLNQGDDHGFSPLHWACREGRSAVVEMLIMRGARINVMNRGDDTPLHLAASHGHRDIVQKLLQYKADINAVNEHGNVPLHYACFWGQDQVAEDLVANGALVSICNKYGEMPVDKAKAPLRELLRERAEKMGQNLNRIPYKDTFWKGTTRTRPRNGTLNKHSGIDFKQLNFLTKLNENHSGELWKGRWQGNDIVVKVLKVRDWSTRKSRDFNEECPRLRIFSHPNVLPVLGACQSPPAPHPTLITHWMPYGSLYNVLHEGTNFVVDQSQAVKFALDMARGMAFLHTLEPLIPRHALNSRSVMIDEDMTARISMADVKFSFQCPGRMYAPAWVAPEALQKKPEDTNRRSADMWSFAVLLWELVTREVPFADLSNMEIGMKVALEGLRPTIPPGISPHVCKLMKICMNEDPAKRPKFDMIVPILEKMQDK
UniProt P57678, sequence (P57678 whole entry, looked up): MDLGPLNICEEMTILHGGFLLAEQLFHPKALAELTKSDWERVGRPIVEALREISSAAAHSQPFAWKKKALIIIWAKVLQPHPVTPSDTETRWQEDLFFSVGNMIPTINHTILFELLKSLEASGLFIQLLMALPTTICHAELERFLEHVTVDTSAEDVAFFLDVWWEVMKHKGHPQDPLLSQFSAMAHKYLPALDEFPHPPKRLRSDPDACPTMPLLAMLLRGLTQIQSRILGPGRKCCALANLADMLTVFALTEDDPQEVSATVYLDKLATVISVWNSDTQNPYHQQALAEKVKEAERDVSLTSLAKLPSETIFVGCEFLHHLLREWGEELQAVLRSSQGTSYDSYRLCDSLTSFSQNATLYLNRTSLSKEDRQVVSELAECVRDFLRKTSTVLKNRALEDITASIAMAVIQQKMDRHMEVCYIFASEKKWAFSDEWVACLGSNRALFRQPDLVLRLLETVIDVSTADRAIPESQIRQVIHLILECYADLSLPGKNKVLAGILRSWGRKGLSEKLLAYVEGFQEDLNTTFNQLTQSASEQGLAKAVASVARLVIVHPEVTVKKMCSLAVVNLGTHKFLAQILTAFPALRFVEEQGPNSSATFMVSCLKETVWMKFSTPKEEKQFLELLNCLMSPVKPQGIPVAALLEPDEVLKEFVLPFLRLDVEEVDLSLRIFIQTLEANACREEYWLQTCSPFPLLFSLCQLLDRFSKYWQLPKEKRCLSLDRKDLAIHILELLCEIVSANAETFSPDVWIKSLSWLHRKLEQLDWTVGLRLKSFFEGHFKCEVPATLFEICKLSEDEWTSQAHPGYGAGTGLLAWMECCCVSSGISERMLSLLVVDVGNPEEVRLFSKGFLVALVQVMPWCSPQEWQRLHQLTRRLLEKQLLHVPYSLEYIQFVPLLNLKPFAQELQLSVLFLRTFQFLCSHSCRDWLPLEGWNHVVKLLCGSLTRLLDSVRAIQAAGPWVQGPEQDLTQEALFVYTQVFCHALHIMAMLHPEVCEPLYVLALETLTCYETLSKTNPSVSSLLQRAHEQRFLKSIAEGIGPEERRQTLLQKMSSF
UniProt P85037, sequence (P85037 whole entry, looked up): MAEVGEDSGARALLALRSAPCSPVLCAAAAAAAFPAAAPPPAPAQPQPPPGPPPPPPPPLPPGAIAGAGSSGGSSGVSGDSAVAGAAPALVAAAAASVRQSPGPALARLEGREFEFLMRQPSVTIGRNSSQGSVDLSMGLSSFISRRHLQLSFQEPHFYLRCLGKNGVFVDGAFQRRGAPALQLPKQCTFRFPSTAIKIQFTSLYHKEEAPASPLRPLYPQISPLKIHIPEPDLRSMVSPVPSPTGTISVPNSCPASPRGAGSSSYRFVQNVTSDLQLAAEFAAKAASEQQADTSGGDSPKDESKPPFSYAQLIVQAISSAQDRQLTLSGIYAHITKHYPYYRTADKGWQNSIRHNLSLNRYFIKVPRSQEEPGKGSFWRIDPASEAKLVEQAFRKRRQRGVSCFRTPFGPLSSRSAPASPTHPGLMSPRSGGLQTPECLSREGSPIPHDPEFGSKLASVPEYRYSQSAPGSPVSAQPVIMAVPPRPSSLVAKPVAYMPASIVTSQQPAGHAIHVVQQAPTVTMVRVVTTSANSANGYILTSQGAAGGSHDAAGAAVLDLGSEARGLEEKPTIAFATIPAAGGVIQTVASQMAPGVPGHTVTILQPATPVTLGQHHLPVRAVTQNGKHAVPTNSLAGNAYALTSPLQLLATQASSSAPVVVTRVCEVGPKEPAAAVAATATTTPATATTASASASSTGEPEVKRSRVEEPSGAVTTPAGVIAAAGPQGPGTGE
UniProt Q14790, sequence (Q14790 whole entry): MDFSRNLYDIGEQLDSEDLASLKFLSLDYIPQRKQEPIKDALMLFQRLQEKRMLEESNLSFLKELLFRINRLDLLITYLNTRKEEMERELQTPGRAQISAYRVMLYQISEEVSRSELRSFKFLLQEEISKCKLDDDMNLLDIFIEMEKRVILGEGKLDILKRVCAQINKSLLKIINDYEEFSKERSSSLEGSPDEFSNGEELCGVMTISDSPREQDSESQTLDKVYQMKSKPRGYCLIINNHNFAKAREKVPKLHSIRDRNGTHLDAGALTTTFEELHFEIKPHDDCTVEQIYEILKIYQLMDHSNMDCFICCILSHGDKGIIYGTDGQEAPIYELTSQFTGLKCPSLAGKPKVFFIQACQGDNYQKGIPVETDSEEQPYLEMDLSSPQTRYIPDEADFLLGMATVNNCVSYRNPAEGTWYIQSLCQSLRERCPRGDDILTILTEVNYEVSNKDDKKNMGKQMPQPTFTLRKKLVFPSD
UniProt Q15436, sequence (Q15436 whole entry, looked up): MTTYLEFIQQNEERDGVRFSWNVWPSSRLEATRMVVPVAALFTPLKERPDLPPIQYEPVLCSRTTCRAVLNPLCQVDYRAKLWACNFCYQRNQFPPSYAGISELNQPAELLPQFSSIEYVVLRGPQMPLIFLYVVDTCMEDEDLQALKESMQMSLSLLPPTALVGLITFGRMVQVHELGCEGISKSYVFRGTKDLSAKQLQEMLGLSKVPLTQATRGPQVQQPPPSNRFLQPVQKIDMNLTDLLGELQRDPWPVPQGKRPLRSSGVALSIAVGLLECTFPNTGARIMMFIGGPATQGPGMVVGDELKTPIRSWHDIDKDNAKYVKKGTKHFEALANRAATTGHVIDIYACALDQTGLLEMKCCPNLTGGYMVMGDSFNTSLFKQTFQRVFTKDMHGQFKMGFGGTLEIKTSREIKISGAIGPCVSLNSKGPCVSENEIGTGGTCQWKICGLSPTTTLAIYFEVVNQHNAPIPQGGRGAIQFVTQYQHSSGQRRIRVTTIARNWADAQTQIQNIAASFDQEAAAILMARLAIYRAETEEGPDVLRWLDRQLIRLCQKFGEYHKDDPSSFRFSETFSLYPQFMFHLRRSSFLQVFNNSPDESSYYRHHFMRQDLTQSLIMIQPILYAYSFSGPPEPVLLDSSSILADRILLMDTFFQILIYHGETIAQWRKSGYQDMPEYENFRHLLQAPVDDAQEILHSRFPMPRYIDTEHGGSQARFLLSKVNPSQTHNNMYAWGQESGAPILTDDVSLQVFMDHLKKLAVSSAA
UniProt Q13642, sequence (Q13642 whole entry, looked up): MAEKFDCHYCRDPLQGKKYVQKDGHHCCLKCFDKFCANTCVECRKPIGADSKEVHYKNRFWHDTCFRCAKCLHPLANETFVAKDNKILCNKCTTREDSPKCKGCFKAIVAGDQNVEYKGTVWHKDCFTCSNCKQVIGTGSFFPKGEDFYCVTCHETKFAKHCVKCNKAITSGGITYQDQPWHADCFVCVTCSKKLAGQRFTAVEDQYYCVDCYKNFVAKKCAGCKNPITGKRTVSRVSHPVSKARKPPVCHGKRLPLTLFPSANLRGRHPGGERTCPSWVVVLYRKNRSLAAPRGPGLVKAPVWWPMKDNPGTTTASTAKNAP
UniProt Q08J23, sequence (Q08J23 whole entry, looked up): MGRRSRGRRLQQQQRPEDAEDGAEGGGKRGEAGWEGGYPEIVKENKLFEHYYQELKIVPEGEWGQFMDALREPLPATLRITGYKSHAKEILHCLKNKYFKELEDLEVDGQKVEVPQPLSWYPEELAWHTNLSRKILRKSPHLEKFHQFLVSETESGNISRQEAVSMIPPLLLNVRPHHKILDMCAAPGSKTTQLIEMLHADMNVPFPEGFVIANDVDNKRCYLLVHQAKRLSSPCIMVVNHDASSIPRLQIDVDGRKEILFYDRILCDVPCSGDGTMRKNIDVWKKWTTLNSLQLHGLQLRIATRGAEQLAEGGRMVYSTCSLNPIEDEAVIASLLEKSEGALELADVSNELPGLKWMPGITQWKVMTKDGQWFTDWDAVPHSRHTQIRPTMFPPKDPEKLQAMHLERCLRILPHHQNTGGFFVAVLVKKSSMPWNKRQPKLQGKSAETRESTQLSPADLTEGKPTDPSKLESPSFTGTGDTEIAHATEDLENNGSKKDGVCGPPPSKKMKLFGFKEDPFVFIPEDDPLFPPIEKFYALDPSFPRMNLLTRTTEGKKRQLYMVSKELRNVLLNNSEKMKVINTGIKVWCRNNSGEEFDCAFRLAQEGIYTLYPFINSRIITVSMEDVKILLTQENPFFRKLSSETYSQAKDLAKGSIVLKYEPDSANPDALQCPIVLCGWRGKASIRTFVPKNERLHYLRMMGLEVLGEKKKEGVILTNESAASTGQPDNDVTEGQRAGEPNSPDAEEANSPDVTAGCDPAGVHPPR

**Q.** With FOXK1 C254 (UniProt P85037) as the target, how does the “log2 ratio of iodoacetamide-alkyne labeling” value (from here on “log2 ratio”) read?
**A.** 1.18 (active)

**Q.** Which “log2 ratio” value does the source give for FHL1 C10 (UniProt Q13642) here?
**A.** -0.136

**Q.** How did the “log2 ratio” value turn out when GEMIN4 C382 (UniProt P57678) was run?
**A.** 0.0965

**Q.** RING1 C69 (UniProt Q06587) was tested. Which “log2 ratio” value did it give?
**A.** 0.171

**Q.** With COASY C144 (UniProt Q13057) as the target, how does the “log2 ratio” value read?
**A.** 1.16 (active)

**Q.** With DYNC1H1 C1977 (UniProt Q14204) as the target, how does the “log2 ratio” value read?
**A.** 0.124

**Q.** How did the “log2 ratio” value turn out when GSTO1 C32 (UniProt P78417) was run?
**A.** 2.51 (active)

**Q.** Which “log2 ratio” value does the source give for UniProt P62280_C60 here?
**A.** 2.21 (active)

**Q.** With SF3A3 C103 (UniProt Q12874) as the target, how does the “log2 ratio” value read?
**A.** 0.188

**Q.** Which “log2 ratio” value does the source give for MAP7D1 C361 (UniProt Q3KQU3) here?
**A.** 1.65 (active)

**Q.** With CASP8 C360 (UniProt Q14790) as the target, how does the “log2 ratio” value read?
**A.** 1.2 (active)

**Q.** UniProt P62834_C141 was tested. Which “log2 ratio” value did it give?
**A.** 0.00921

**Q.** For PIN1 C57 (UniProt Q13526), which “log2 ratio” value is on record?
**A.** -0.187

**Q.** For USP14 C415 (UniProt P54578), which “log2 ratio” value is on record?
**A.** -0.369

**Q.** For TBL3 C696 (UniProt Q12788), which “log2 ratio” value is on record?
**A.** 0.373

**Q.** With UniProt P62258_C97 as the target, how does the “log2 ratio” value read?
**A.** -0.063

**Q.** Which “log2 ratio” value does the source give for NUMA1 C961 (UniProt Q14980) here?
**A.** 1.55 (active)

**Q.** For HNRNPUL2 C308 (UniProt Q1KMD3), which “log2 ratio” value is on record?
**A.** 0.826

**Q.** SEC23A C432 (UniProt Q15436) was tested. Which “log2 ratio” value did it give?
**A.** 0.163

**Q.** With NDUFA5 C17 (UniProt Q16718) as the target, how does the “log2 ratio” value read?
**A.** 0.144

**Q.** EFTUD2 C144 (UniProt Q15029) was tested. Which “log2 ratio” value did it give?
**A.** 0.297

**Q.** With UBE2V1 C144 (UniProt Q13404) as the target, how does the “log2 ratio” value read?
**A.** 0.136

**Q.** For CAP1 C93 (UniProt Q01518), which “log2 ratio” value is on record?
**A.** 0.152

**Q.** Which “log2 ratio” value does the source give for PAFAH1B3 C55 (UniProt Q15102) here?
**A.** 0.0597

**Q.** How did the “log2 ratio” value turn out when UniProt Q13242_C138 was run?
**A.** 0.112

**Q.** How did the “log2 ratio” value turn out when NSUN2 C184 (UniProt Q08J23) was run?
**A.** -0.0329

**Q.** Which “log2 ratio” value does the source give for EEA1 C1405 (UniProt Q15075) here?
**A.** 0.0817

**Q.** With GABPB1 C331 (UniProt Q06547) as the target, how does the “log2 ratio” value read?
**A.** 0.198

**Q.** How did the “log2 ratio” value turn out when UniProt P68431_C111 was run?
**A.** 0.142

**Q.** Which “log2 ratio” value does the source give for ILK C422 (UniProt Q13418) here?
**A.** 0.358

**Q.** MORC3 C619 (UniProt Q14149) was tested. Which “log2 ratio” value did it give?
**A.** 0.279

**Q.** CHAF1A C190 (UniProt Q13111) was tested. Which “log2 ratio” value did it give?
**A.** 1.08 (active)

**Q.** With ACOX1 C199 (UniProt Q15067) as the target, how does the “log2 ratio” value read?
**A.** 0.0457

**Q.** With NUMA1 C658 (UniProt Q14980) as the target, how does the “log2 ratio” value read?
**A.** -0.0504

**Q.** With IAH1 C4 (UniProt Q2TAA2) as the target, how does the “log2 ratio” value read?
**A.** 2.43 (active)

From the supplement of paper PMC11006884
